Values joined by “and” are separate entries in the source; they are usually repeats but may differ in a detail not shown here. Equal entries are not always repeated.
Key:
[1] = target: T1, Tyrosine-protein kinase ITK/TSK (Homo sapiens) (UniProt Q08881); conditions: at 1 µM;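 also: values are mean percent inhibition of ITK from the GSK PKIS screen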
T1 sequence (whole entry): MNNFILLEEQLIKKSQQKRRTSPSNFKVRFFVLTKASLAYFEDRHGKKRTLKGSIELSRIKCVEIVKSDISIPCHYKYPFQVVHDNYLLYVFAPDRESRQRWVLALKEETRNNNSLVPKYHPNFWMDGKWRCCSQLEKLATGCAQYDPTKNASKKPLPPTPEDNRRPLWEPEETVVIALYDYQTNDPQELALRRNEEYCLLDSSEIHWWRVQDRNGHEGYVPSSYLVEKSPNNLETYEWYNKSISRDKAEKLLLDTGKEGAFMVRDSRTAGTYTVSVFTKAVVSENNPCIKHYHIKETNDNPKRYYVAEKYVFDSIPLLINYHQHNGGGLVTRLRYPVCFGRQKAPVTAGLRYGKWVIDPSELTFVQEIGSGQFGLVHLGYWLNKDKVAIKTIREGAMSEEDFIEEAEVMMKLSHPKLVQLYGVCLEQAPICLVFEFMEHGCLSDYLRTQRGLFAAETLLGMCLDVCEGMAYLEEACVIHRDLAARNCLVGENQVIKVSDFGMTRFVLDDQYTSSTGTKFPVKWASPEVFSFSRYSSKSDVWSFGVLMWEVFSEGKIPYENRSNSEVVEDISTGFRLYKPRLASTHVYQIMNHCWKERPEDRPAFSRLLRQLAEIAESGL

[2] = target: Tyrosine-protein kinase JAK1 (Homo sapiens) (UniProt P23458); conditions: at 0.1 µM
Sequence of Tyrosine-protein kinase JAK1 (Homo sapiens) (P23458 whole entry): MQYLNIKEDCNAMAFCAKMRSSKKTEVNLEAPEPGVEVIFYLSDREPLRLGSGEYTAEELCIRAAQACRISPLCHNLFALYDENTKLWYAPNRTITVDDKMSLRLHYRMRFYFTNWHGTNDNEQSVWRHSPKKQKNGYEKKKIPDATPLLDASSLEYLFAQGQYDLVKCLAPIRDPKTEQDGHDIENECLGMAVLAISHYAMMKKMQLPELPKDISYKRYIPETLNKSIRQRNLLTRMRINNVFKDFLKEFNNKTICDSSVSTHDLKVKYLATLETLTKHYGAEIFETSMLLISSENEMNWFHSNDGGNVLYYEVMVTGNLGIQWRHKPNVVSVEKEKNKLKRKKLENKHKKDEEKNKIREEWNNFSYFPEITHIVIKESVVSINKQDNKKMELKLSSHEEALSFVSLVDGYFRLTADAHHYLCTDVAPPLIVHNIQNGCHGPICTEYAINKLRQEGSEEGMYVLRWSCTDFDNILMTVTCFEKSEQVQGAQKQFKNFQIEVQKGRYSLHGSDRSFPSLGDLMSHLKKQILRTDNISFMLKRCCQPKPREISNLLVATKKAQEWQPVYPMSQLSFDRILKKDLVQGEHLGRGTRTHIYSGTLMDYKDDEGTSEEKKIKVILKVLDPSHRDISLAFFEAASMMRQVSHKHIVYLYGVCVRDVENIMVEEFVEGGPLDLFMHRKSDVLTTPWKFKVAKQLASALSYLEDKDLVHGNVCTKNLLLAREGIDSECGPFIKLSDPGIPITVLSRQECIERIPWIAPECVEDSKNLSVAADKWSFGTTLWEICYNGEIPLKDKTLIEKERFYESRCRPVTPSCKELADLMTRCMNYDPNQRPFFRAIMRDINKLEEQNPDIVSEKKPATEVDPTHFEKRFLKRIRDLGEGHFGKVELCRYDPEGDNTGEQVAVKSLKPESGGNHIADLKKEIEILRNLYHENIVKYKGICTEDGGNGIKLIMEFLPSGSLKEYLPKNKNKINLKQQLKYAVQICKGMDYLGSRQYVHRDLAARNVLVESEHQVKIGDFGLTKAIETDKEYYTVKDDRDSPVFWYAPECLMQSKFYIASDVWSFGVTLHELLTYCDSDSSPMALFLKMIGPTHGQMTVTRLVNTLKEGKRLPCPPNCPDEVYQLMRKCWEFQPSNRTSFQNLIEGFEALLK

[3] = target: Tyrosine-protein kinase JAK1 (Homo sapiens) (UniProt P23458); conditions: at 1 µM
[4] = target: Tyrosine-protein kinase JAK2 (Homo sapiens) (UniProt O60674); conditions: at 0.1 µM
Sequence of Tyrosine-protein kinase JAK2 (Homo sapiens) (O60674 whole entry): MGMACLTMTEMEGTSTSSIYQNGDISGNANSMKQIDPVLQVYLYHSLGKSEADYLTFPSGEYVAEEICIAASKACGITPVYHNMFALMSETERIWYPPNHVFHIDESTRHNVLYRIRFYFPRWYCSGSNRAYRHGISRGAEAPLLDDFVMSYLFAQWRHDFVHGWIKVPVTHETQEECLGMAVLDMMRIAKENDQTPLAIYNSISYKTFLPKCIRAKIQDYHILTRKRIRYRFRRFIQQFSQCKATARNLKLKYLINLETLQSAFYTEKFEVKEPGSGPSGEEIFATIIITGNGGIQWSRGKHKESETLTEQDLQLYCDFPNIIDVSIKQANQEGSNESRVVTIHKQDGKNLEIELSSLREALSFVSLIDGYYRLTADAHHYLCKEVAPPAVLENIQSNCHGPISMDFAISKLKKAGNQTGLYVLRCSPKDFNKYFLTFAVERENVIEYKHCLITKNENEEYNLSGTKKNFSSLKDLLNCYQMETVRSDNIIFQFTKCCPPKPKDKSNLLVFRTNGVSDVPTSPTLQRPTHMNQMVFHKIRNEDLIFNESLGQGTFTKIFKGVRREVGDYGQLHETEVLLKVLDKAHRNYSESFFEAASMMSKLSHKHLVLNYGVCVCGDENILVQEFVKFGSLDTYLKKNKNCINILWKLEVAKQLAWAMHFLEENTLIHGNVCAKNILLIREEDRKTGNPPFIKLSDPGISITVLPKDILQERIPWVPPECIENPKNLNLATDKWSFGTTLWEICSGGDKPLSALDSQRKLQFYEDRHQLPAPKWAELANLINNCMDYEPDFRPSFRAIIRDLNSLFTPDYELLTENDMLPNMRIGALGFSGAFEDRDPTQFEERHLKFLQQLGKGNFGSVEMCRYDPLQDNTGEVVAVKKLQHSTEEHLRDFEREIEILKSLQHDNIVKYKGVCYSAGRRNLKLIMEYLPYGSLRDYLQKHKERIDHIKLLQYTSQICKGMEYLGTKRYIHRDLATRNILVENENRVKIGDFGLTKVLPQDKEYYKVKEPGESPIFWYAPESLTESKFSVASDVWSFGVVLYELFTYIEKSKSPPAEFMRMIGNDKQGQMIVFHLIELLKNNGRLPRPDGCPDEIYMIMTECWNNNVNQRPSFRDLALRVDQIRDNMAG

[5] = target: Tyrosine-protein kinase JAK2 (Homo sapiens) (UniProt O60674); conditions: at 1 µM
[6] = target: T2, Tyrosine-protein kinase JAK3 (Homo sapiens) (UniProt P52333); conditions: at 0.1 µM
T2 sequence (whole entry): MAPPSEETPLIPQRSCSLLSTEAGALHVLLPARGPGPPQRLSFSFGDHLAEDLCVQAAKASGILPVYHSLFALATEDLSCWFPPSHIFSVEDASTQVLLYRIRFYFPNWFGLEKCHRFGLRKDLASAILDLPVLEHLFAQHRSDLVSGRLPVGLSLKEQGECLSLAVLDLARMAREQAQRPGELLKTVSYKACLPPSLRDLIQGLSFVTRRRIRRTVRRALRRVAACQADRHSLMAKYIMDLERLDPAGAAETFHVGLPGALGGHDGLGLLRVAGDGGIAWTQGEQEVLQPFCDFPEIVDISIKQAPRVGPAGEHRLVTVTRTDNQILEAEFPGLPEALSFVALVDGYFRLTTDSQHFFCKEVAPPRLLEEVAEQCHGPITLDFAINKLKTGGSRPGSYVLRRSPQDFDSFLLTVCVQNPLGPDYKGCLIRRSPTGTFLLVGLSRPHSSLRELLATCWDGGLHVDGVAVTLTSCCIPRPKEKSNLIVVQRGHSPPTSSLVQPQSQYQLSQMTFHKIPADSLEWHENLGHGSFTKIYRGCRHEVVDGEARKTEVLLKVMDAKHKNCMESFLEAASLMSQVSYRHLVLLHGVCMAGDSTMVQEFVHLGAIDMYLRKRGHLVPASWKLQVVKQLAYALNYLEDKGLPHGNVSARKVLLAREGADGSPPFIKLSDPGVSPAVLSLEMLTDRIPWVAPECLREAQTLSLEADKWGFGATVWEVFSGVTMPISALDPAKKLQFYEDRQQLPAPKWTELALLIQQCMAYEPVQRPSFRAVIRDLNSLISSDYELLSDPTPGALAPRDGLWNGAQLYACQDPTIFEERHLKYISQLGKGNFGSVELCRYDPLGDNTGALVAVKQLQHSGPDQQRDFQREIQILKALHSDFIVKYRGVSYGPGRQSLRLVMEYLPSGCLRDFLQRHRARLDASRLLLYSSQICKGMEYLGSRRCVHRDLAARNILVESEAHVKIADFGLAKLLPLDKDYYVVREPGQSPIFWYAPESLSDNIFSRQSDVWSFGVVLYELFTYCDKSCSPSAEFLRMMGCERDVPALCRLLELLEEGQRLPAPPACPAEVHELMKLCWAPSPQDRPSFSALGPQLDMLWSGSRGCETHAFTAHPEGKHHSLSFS

[7] = target: T2, Tyrosine-protein kinase JAK3 (Homo sapiens); conditions: at 1 µM
[8] = target: Vascular endothelial growth factor receptor 2 (Homo sapiens) (UniProt P35968); conditions: at 0.1 µM
[9] = target: Vascular endothelial growth factor receptor 2 (Homo sapiens) (UniProt P35968); conditions: at 1 µM
[10] = target: Mast/stem cell growth factor receptor Kit (Homo sapiens) (UniProt P10721); conditions: at 0.1 µM
Sequence of Mast/stem cell growth factor receptor Kit (Homo sapiens) (P10721 whole entry): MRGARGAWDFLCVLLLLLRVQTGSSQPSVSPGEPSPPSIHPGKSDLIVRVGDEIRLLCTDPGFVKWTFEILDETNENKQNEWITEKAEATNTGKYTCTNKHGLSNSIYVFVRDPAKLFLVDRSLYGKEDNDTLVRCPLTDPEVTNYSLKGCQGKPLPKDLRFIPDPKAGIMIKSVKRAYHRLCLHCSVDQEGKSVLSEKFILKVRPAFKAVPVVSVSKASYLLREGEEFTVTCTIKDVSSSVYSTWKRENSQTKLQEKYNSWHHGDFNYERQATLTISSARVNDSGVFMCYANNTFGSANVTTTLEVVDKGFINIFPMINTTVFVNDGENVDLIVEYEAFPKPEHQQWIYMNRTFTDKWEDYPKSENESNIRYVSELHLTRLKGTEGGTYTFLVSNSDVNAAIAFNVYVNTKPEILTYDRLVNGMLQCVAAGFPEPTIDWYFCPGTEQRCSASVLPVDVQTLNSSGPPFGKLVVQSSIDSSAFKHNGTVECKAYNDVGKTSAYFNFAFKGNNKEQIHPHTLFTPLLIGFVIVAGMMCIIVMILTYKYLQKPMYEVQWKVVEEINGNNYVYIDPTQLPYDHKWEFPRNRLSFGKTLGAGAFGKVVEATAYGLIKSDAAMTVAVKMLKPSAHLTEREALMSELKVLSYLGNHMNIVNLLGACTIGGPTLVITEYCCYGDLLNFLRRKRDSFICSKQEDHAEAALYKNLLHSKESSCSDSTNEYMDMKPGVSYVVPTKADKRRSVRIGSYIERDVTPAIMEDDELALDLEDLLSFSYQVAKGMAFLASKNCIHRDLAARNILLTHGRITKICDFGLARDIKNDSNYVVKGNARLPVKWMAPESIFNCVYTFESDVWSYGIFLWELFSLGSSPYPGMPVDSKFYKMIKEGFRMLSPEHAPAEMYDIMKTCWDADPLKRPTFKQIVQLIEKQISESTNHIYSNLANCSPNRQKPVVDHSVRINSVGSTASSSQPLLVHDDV

[11] = target: Mast/stem cell growth factor receptor Kit (Homo sapiens) (UniProt P10721); conditions: at 1 µM
[12] = test system: Mast/stem cell growth factor receptor Kit (Homo sapiens), P10721 [D816V]; conditions: at 0.1 µM
Sequence of Mast/stem cell growth factor receptor Kit (Homo sapiens), P10721 [D816V] (P10721 whole entry D816V): as the sequence (P10721 whole entry) above, with D816V counted along it

[13] = test system: Mast/stem cell growth factor receptor Kit (Homo sapiens), P10721 [D816V]; conditions: at 1 µM
[14] = test system: Mast/stem cell growth factor receptor Kit (Homo sapiens), P10721 [T670I]; conditions: at 0.1 µM
Sequence of Mast/stem cell growth factor receptor Kit (Homo sapiens), P10721 [T670I] (P10721 whole entry T670I): as the sequence (P10721 whole entry) above, with T670I counted along it

[15] = test system: Mast/stem cell growth factor receptor Kit (Homo sapiens), P10721 [T670I]; conditions: at 1 µM
[16] = test system: Mast/stem cell growth factor receptor Kit (Homo sapiens), P10721 [V560G]; conditions: at 0.1 µM
Sequence of Mast/stem cell growth factor receptor Kit (Homo sapiens), P10721 [V560G] (P10721 whole entry V560G): as the sequence (P10721 whole entry) above, with V560G counted along it

[17] = test system: Mast/stem cell growth factor receptor Kit (Homo sapiens), P10721 [V560G]; conditions: at 1 µM
[18] = target: Tyrosine-protein kinase Lck (Homo sapiens) (UniProt P06239); conditions: at 0.1 µM
Sequence of Tyrosine-protein kinase Lck (Homo sapiens) (P06239 2-509 limits assumed): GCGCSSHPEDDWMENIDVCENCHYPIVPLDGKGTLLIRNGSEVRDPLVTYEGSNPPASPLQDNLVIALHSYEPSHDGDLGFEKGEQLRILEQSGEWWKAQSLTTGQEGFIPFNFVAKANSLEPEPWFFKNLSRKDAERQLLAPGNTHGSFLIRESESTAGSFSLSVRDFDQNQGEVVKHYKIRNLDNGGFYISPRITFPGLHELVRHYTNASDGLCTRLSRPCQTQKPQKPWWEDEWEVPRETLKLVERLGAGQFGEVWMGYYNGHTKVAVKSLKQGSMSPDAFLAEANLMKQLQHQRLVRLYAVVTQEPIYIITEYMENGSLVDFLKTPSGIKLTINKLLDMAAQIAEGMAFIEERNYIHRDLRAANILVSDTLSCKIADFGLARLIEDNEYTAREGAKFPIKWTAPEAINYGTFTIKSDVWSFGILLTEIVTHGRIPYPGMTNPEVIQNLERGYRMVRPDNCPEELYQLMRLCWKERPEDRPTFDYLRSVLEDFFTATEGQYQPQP

[19] = target: Tyrosine-protein kinase Lck (Homo sapiens) (UniProt P06239); conditions: at 1 µM
[20] = target: Leukocyte tyrosine kinase receptor (Homo sapiens) (UniProt P29376); conditions: at 0.1 µM
Sequence of Leukocyte tyrosine kinase receptor (Homo sapiens) (P29376 whole entry): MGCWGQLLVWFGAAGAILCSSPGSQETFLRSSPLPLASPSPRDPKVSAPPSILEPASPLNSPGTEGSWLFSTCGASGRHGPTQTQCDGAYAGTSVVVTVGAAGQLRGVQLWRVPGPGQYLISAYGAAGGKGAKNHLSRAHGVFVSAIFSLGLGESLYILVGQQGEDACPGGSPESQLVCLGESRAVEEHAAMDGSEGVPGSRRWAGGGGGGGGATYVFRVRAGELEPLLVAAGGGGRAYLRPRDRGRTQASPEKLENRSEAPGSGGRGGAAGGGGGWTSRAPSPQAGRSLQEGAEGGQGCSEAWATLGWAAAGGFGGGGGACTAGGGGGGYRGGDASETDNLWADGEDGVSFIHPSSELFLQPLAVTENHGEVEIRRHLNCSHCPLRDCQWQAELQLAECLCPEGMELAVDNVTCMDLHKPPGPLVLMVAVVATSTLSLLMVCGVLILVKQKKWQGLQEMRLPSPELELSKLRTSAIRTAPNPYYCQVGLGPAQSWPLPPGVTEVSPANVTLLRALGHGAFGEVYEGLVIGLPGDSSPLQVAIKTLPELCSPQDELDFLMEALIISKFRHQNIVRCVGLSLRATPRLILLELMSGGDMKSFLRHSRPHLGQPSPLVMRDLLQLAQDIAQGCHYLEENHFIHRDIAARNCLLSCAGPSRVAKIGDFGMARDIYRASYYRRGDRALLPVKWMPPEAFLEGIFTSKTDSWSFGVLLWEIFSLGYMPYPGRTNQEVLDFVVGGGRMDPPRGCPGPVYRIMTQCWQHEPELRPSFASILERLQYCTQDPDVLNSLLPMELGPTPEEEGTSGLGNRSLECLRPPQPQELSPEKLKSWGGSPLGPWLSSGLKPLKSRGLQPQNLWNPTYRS

| Structure (SMILES) | inhibition [1] | inhibition [2] | inhibition [3] | inhibition [4] | inhibition [5] | inhibition [6] | inhibition [7] | inhibition [8] | inhibition [9] | inhibition [10] | inhibition [11] | inhibition [12] | inhibition [13] | inhibition [14] | inhibition [15] | inhibition [16] | inhibition [17] | inhibition [18] | inhibition [19] | inhibition [20] |
| --- | --- | --- | --- | --- | --- | --- | --- | --- | --- | --- | --- | --- | --- | --- | --- | --- | --- | --- | --- | --- |
| N#Cc1ccc2c(-c3ccnc(NC4CC4)n3)c(-c3ccc(F)cc3)nn2c1 | 0.51% | 0.46% | 0.31% | -0.51% | -0.42% | -1.62% | -1.11% | 1.86% | 14.6% | 3.02% | 20.2% | -1.04% | 2.35% | 1.28% | 0.73% | 0.24% | 1.17% | 1.08% | 0.11% | 1.05% |
| Nc1nonc1-c1nc2cnccc2n1C1CC1 | 1.67% and -2.42% | 0.26% and 0.62% | -0.07% and 3.24% | 0.87% and 1.12% | 3.76% and 0.55% | 4.13% and -4.12% | 4.66% and -3.11% | 14.3% and 13.8% | 54.2% and 52% | 4.06% and 2.58% | 14.9% and 15.5% | 3.53% and 1.67% | 3.46% and 2.18% | 1.4% and 2.21% | 6.91% and 8.64% | -1.94% and 0.52% | -1.23% and -2.01% | 3.06% and -3.03% | 3.02% and -1.62% | 2.93% and 1.07% |
| COc1cc(N2CCN(C(C)C)CC2)ccc1Nc1nc(Nc2cccc3ncccc23)c2cc[nH]c2n1 | 2.05% | -1.68% | -0.17% | -0.12% | 0.72% | 1.35% | 1.57% | 1.96% | 3.64% | -0.77% | 2.29% | -1.39% | -2.2% | 0.28% | 0.54% | 0.73% | 6.87% | 0.42% | 3.07% | 34.7% |
| FC(F)(F)CNc1nccc(-c2cnn3ncccc23)n1 | 1% | 1.9% | 2.18% | 1.39% | -0.82% | -1.54% | -1.63% | 2.14% | 4.88% | 2.28% | 3.6% | 0.88% | 2.79% | 0.67% | 0.91% | -2.94% | 0.4% | 1.7% | 3.74% | 2.72% |
| COc1ccc2ncn(-c3cc(O[C@H](C)c4ccccc4C(F)(F)F)c(C(N)=O)s3)c2c1 | 1.39% | -0.98% | 5.43% | 1.01% | -1.12% | 0.5% | 6.44% | 2.92% | 14.1% | -1.6% | 14.7% | -1.17% | 2.71% | 1.09% | 3.92% | 0.71% | 2.83% | 0.65% | 2.2% | 0.48% |
| CNC(=O)c1ncccc1Nc1nc(Nc2cc3c(cc2OC)CCCN3C(=O)CN(C)C)nc2[nH]ccc12 | 2.8% | 4.62% | -0.74% | 1.24% | 1.63% | 2.81% | 0.89% | 4.97% | 5.02% | 5.24% | 3.44% | 1.27% | 4.76% | 3.12% | 1.68% | -0.63% | 0.67% | 2.48% | 4.71% | 86.9% |
| CN(c1ccc(NC(=O)NCCN2CCOCC2)cc1)c1ccnc(Nc2ccc(CS(C)(=O)=O)cc2)n1 | 9.06% | 3.28% | 15% | 0.02% | 9.94% | -0.77% | 7.15% | 7.07% | 34.8% | 60.2% | 94.2% | 2.49% | 4.98% | 21.6% | 73.6% | 57.2% | 84.5% | 1.63% | 11% | 2.84% |
| NS(=O)(=O)c1ccc(N/N=C2\C(=O)Nc3ccc(C(=O)NCc4ccncc4)cc32)cc1 | 3.12% | 3.77% | 9.66% | 0.74% | 1.38% | -0.81% | 6.2% | 7.35% | 34.5% | 4.44% | 12.5% | 3.05% | 12.7% | 1.57% | 4.42% | 1.34% | 10.7% | 2.05% | 8.27% | 2.1% |
| CS(=O)(=O)CCNCc1ccoc1-c1ccc2ncnc(Nc3ccc(OCc4ccccc4)cc3)c2c1 | 1.03% | -1.22% | -0.53% | -0.17% | -0.95% | -0.19% | 0.82% | 3.88% | 5.6% | 1.94% | 6.88% | 5.01% | 1.5% | 2.27% | 2.3% | 0.74% | 3.57% | 1.79% | 8.23% | 1.59% |

From ChEMBL document CHEMBL1961873, “Compounds: GSK PKIS; Assays: Nanosyn kinase panel” (2012)
